# Source: PubChem (National Center for Advancing Translational Sciences (NCATS))
# Compounds with a hit are over-represented: about 17% of the library has one in this group of screens.
# ClpP mod = qHTS Assay for Activators of ClpP; 1.9% of 340,000 active; purified B. subtilis ClpP, FRET peptide cleavage, 20 min; ATP-dependent Clp protease proteolytic subunit (Bacillus subtilis (strain 168)), P80244; Potency, µM (series often up to 57.5 µM), inactives show top-dose activity change, negative = active; AID 651965, 2013; active = well fitted falling curve with a large enough effect; inconclusive = small, poorly fitted or top-dose-only effect; inactive = no such curve, though single readings can be large or run the other way; also: the source files actives as falling curves though it sought activators and does not explain the sign; nearly all actives have a fitted effect of over 65% in size
#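 Purified B. subtilis ClpP, 10 microg/mL final in Tris/HCl pH8 with KCl, BSA, glycerol and Tween-20, cleaved an Abz/nitrotyrosine-quenched decapeptide. Fluorescence (ex 320, em 430) was read at 0 and 20 min at room temperature. Delta was normalized to 5.8 microM ADEP and DMSO/no-enzyme controls.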
# TDP1 cell CPT = growth inhibition of DT40 Tdp1-/-;hTDP1 cells with camptothecin (screen for TDP1 inhibitors); Potency, µM (series often up to 46.2 µM), without a hit: at the top dose activity change, negative = growth inhibition, usual class: inhibitors; AID 686979; chicken DT40 Tdp1-/-;hTDP1 cells + 20 nM CPT, ATP luminescence, 48 h; 12% of 420,000 active; also: % is scaled to controls: 0 for no effect and ±100 for the full control effect; nearly all actives have a fitted effect of over 55% in size
#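 Chicken DT40 Tdp1-/- cells stably complemented with human TDP1 were seeded at 400 cells/well in medium containing 20 nM camptothecin, exposed to pin-transferred compounds, and grown at 37 °C for at least 48 hr. Viability was read as ATP luminescence.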
# TDP1 block = blocks human tyrosyl-DNA phosphodiesterase 1 | Q9NUW8 | recombinant TDP1, AlphaScreen DNA substrate cleavage | Potency, µM (top dose mostly 130 µM), without a hit: at the highest dose activity change, negative = inhibition, actives largely listed as inhibitors | 0.28% of 350,000 active | AID 485290; also: % is scaled to controls: 0 for no effect and ±100 for the full control effect; nearly all actives have a fitted effect of over 40% in size
# Target sequence (Q9NUW8 whole entry, looked up): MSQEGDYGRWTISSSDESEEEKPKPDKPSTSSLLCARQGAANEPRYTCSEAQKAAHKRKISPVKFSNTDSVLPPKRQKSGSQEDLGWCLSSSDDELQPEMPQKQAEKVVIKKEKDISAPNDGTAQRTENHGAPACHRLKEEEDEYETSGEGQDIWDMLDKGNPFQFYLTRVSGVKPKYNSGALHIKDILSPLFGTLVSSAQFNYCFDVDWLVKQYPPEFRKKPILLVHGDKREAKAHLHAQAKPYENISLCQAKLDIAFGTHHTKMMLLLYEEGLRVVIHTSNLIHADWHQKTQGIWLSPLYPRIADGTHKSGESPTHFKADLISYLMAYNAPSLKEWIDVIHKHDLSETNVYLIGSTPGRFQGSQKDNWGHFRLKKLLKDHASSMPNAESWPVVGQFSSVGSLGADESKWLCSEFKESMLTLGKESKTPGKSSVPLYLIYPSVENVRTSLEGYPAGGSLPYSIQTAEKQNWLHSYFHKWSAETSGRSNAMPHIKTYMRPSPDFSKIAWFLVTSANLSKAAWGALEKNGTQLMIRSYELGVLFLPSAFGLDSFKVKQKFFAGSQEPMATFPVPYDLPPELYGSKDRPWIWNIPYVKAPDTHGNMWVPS
#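 Tdp1 1 nM final; 15 min RT w/ cpd; substrate 15 nM, 5 min; beads 10 ug/ml, 10 min; AlphaScreen read. Neg ctrl: no enzyme.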
# TDP1 cell noCPT = qHTS for Inhibitors of human tyrosyl-DNA phosphodiesterase 1 (TDP1): qHTS in cells in absence of CPT; 15% of 420,000 active; Potency, µM (top dose mostly 46.2 µM), for the others: top-dose activity change, negative = growth inhibition, most hits filed as inhibitors; DT40 Tdp1-/- hTDP1 cells, no CPT, ATP luminescence, 48 h; also: % is scaled to controls: 0 for no effect and ±100 for the full control effect; nearly all actives have a fitted effect of over 55% in size
#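 Compound effects on proliferation are scored in DT40 Tdp1-/-;hTDP1 cells in the absence of CPT. ATP levels (CellTiter-Glo luminescence) are recorded after a ≥48 hr, 37 °C incubation.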
# Numbers without * were called inactive; ? = inconclusive; . = not tested or not shown; [ ] = dose if it differs, or a comment. Unless noted, calls follow the shape of the dose curve; as a rule, active = well fitted curve in the direction sought with a large enough effect; inconclusive = small, poorly fitted or top-dose-only effect, or another doubt; inactive = no such curve, though single readings can be large; an effect the other way counts as inactive or inconclusive. Potency is read from the fitted curve at half-maximal effect.
SMILES,ClpP mod,TDP1 cell CPT,TDP1 block,TDP1 cell noCPT
Nc1[nH]c(C(=O)c2ccccc2)c(-c2ccc(Br)cc2)c1C(=O)NCCc1c[nH]c2ccccc12,-4.2%,?,.,18.4µM*
O=C(c1cnc(N2CCCCC2)c2ccccc12)N1CCN(c2cccc(Cl)c2)CC1,28.2µM*,?,-4.4%,16.4µM*
CC(C)(C)c1ccc(OCC(=O)Nc2ccc(C(=O)OC3CCCCC3)cc2)cc1,-1.0%,?,-3.1%[12.3 µM],-25.3%
O=C(CN1CCOCC1)N/N=C/c1ccc(-c2ccc(C(=O)O)cc2)o1,.,13.0%,31.6µM*,-16.2%
Cc1cccc2c(=O)cc(CSc3ccccc3NC(=O)c3cccc(Br)c3)[nH]c12,3.1%,-27.9%,8.1%,?
O=S(=O)(NCCc1csc(-c2ccc(C(F)(F)F)cc2)n1)c1ccc2c(c1)OCCO2,-17.9%,18.4µM*,3.3%,14.6µM*
CCN1C(=O)[C@H]2[C@@H](c3ccc(-c4cccc(Cl)c4)cc3)N[C@@](CC(C)C)(C(=O)OC)[C@H]2C1=O,-3.2%,18.4µM*,-0.1%,11.6µM*
C=CCN(CC=C)C(=O)c1cccc(S(=O)(=O)N2c3ccccc3CC2C)c1 (stereo not drawn),-3.1%,16.4µM*,4.3%,16.4µM*
CCOC(=O)c1cc2cc([N+](=O)[O-])ccc2oc1=O,.,0.4%,3.7%,0.8%
COc1ccccc1NC(=O)/C(=C/c1cccc([N+](=O)[O-])c1)c1ccccc1,0.4%,13µM*,5.8%,9.2µM*
O=c1[nH]c(SCCc2ccccc2)nc2c1CCC2,-1.4%,?,.,7.31µM*
CC(C)(C)NC(=O)C1(C)CCC(=O)N1C1CC1 (stereo not drawn),1.3%,9.5%,.,1.4%
O=C(O)c1cc(O)ccc1-c1ccc(O)cc1,-6.2%,3.6%,4.2%,-0.3%
CC(=O)CC(=O)Nc1ccn(-c2ccccc2)n1,-2.3%,-17.2%,3.3%,-4.1%
O=C(Cc1cccc(NC(=O)C2CCN(C(=O)CCc3ccccc3)CC2)c1)Nc1cccc(C(=O)N2CCCCC2)c1,-3.0%,?,.,18.4µM*
COc1ccccc1-c1nnc(C2CCN(S(=O)(=O)c3cccc([N+](=O)[O-])c3)CC2)o1,-2.6%,?,3.4%,20.6µM*
CCOc1cc(C(=O)Nc2ccc3oc(-c4ccc(F)cc4Cl)nc3c2)cc(OCC)c1OCC,?,?,-9.3%[12.3 µM],?
C[C@H]1COc2cccc(N3CCSCC3)c2S(=O)(=O)N1,3.0%,0.8%,.,-10.9%
CCS(=O)(=O)N1Cc2cc(C(=O)NCCOC)nc(-c3cccc(-c4ccncc4)c3)c2[C@@H]1CCO,-1.7%,-13.9%,.,-13.1%
Cc1cc2c(cc1S(=O)(=O)CCC(=O)N1CCCC(C)C1)OCC(=O)N2 (stereo not drawn),1.1%,.,5.2%,.
O=C(Cn1ncc2c3ccccc3n(Cc3ccccc3)c2c1=O)N1CCCCCC1,-19.9%,?,5.1%,?
Cc1cccc2c1N(CCCOc1ccccc1)C(=O)C2=O,-0.8%,9.2µM*,7.8%,16.4µM*
COc1ccc([N+](=O)[O-])cc1/C=N/NC(=O)/C(=C\c1cccs1)NC(=O)c1ccccc1,0.0%,?,5.3%,20.6µM*
CCn1c(SCC(=O)c2ccccc2)nnc1-c1cc2cc(Br)ccc2o1,-22.0%,?,3.2%,9.2µM*
Cc1ccc2nc(Cl)c3cc(C(=O)NC4CCCCC4)sc3c2c1,-10.4%,8.7%,-1.3%,-22.3%
SMILES,ClpP mod,TDP1 cell CPT,TDP1 block,TDP1 cell noCPT
CC(=O)c1ccc(OCC(=O)N2CCCCC2)cc1,.,2.9%,.,4.7%
CCOc1ccc(NC(=O)CN(C)C(=O)c2cc(-c3ccc(OC)cc3)nc3ccccc23)cc1OCC,31.6µM*,?,-2.2%[0.505 µM],14.6µM*
CCC(C)[C@H]1COCCS(=O)(=O)N1Cc1ccccc1 (stereo partly drawn),0.9%,-7.6%,.,-26.7%
Cc1cc(=O)oc2c1ccc1oc(/C(=N/O)c3ccccc3)c(C)c12,?,20.6µM*,4.6%,25.9µM*
Cc1ccccc1Cn1c2ccccc2c2cnn(CC(=O)N3CCN(c4ccccc4)CC3)c(=O)c21,?,?,5.2%,?
CC(=O)NCCNc1ccnc(-c2ccccc2C(F)(F)F)n1,.,-4.3%,.,19.4%
CN(C(=O)c1cccc(COc2ccc(Cl)cc2Cl)c1)c1ccccc1,-1.3%,20.6µM*,-2.7%,?
Cc1ccccc1NS(=O)(=O)c1cc(C(=O)N2CCCC2)ccc1C,1.5%,-8.2%,4.1%,?
CN=C1S/C(=C\c2ccc(N3CCOCC3)c(F)c2)C(=O)N1C,-2.0%,?,2.3%,14.6µM*
CCN(c1ccccc1)S(=O)(=O)c1ccc(OC)c(NC(=O)c2cc(Cl)ccn2)c1,1.6%,?,-2.8%,?
Cc1ccccc1N1CCN(S(=O)(=O)CC23CCC(CC2NC(=O)C(N)CCS(C)(=O)=O)C3(C)C)CC1 (stereo not drawn),.,.,8.2%,.
COc1cc2c(c(O)c1OC)C(=O)C(OC)CCC2 (stereo not drawn),28.2µM*,-10.0%,-4.0%,-16.1%
Cc1cc(O)ccc1Nc1nc2ccccc2nc1Nc1ccc(O)cc1C,-4.7%,8.2µM*,5.8%,5.17µM*
COc1cccc(-c2nn(-c3ccccc3)cc2CN(C)Cc2ccno2)c1,.,20.6µM*,.,20.6µM*
Cc1ccc(Nc2nc(N)nc(CN3CCN(Cc4ccc5c(c4)OCO5)CC3)n2)c(C)c1,0.6%,?,2.9%,?
COc1ccc(Nc2c3c(nc4ccc(NC(=O)/C=C/c5cc(OC)c(OC)c(OC)c5)cc24)CCCC3)cc1OC,-5.4%,1.03µM*,11.8%,1.84µM*
COC(=O)c1scc(-c2ccc(C)cc2)c1S(=O)(=O)Nc1ccc(NC(C)=O)cc1,-0.5%,18.4µM*,7.1%,?
Cc1cccc(C(=O)Nc2nnc(-c3ccco3)o2)c1,-8.7%,23.1µM*,2.3%,10.3µM*
CCN(CC)S(=O)(=O)c1ccc(Cl)c(NC(=O)COC(=O)c2c(C)noc2C)c1,-2.4%,?,5.3%,20.6µM*
Cc1ccccc1NC(=O)c1c(C)oc2ccc(O)c(CN3CCC(C)CC3)c12,1.5%,16.4µM*,-1.2%,23.1µM*
Cc1ccc(CNC(=O)Cn2c(=O)n(-c3ccc(C)c(F)c3)c(=O)c3sc4ccccc4c32)cc1,?,3.3%,1.3%,-9.2%
CCOc1cc(/C=N/NC(=O)c2ccc(CN3CCOCC3)cc2)ccc1OCc1ccccc1,1.4%,?,-2.3%,18.4µM*
